Source: PubChem BioAssay
Shown are actives, neighbours in structure and some others; about 4% of the full set was active somewhere.
HIF-2a block: HIF-2a reporter inhibitors, primary screen, luminescence, 786-0 RCC cells | inhibition, % at 18.8 µM | 786-0 RCC cells HIF-2a reporter, luciferase luminescence, overnight | 360,000 compounds, 0.72% hits;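 active = inhibition of the luminescence signal of 40% or more relative to plate controls, in a single-dose primary screen at 18.75 µM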
KKLEB tox: cytotoxicity in KKLEB CF airway cells, primary screen, cytotoxicity control for CF NF-kB inhibitor project, cell-based, uHTS, fluorescence assay plates; activity change (cytotoxicity), % at 5 µM; KKLEB CF airway cells viability, ATPlite luminescence, overnight; hits give low values; cells stimulated with P. aeruginosa culture filtrate; AID 602141, 2011; 360,000 compounds, 0.36% hits;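 active = corrected activity change at or below -50% at 5 µM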
TWEAK Fn14 block: inhibitors of TWEAK-Fn14 signaling, primary screen, luciferase reporter cells, uHTS; TWEAK-stimulated Fn14 reporter cells, luciferase luminescence, 8 h; inhibition, % at 10 µM; 360,000 compounds, 2% hits; AID 1159606, 2016; in the data active = inhibition above about 50%
TROY NFkB inh: inhibitors of TROY-driven NF-kB signaling, primary screen, Q293 LMP1-TROYcd cells, NF-kB luciferase, uHTS. Q293 LMP1-TROYcd NF-kB luciferase reporter, 4 h. 360,000 compounds, 0.98% hits. inhibition, % at 10 µM;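 active = compounds whose plate-normalised and pattern-corrected inhibition of the luciferase reporter signal at the single screening dose is 50% or more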
Peg3 promoter: Peg3 promoter-driven luciferase inhibitors, primary screen, cell-based, HeLa, luciferase luminescence. inhibition, % at 20 µM. HeLa PEG-Prom luciferase reporter, overnight. 360,000 compounds, 1.7% hits;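 active = inhibition of at least 50% at 20 µM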
CF NFkB block: inhibitors of PAF-induced NF-kB signaling, primary screen, cell-based, GFP fluorescence, uHTS. AID 588850, 2011. inhibition, % at 5 µM. 360,000 compounds, 0.86% hits. KKLEB NF-kB-GFP reporter, GFP fluorescence overnight;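 active = at least 50% inhibition at 5 µM, scaled per plate between neutral and stimulator controls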;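 note: PAF is a Pseudomonas aeruginosa culture filtrate used as stimulus; plate controls were PAF-stimulated DMSO wells for no effect and unstimulated DMSO wells for full effect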
Starred values were filed as active, the others as inactive.

For CCOC(=O)C(C)n1cnc2c1c(=O)[nH]c(=O)n2C (centres undefined) the results were HIF-2a block -14, KKLEB tox -15, TWEAK Fn14 block 14, TROY NFkB inh -2, Peg3 promoter 12 and CF NFkB block 18.
`COC(=O)c1c(NC(=S)Nc2ccc(CC(=O)O)cc2)sc(C)c1C` gave HIF-2a block 5, KKLEB tox -24, TWEAK Fn14 block 88*, TROY NFkB inh -12, Peg3 promoter 11 and CF NFkB block -7.
`Cc1cc(O)c(-c2cc(C(=O)Nc3ccc(S(=O)(=O)N4CCOCC4)cc3)[nH]n2)cc1C` gave HIF-2a block -4, KKLEB tox 9, TWEAK Fn14 block 31, TROY NFkB inh 35, Peg3 promoter 60* and CF NFkB block 5.
Screening CC(=O)c1ccc(NC(=O)NC2CC(=O)N(c3ccc4c(c3)OCCO4)C2)cc1 (centres undefined) returned HIF-2a block -4, KKLEB tox -3, TWEAK Fn14 block -6, TROY NFkB inh -28, Peg3 promoter -25 and CF NFkB block 2.
Screening CC(C)(C)S(=O)c1cccs1 (centres undefined) returned HIF-2a block 14, KKLEB tox 10, TWEAK Fn14 block -7, TROY NFkB inh -3, Peg3 promoter 7 and CF NFkB block -2.
For c1ccc(-c2noc(-c3ccncc3)n2)nc1 the results were HIF-2a block -136, KKLEB tox 2, TWEAK Fn14 block 35, TROY NFkB inh 2, Peg3 promoter -102 and CF NFkB block 8.
Screening O=C(NCc1ccc(Cl)cc1)c1ccc(CNc2c(N3CCCC3)c(=O)c2=O)cc1 returned HIF-2a block 51*, KKLEB tox 4, TWEAK Fn14 block -21, TROY NFkB inh 7, Peg3 promoter 3 and CF NFkB block 2.
`C=CCN(c1ccc(Br)cc1C(=O)OC)S(C)(=O)=O` gave HIF-2a block 12, KKLEB tox -7, TWEAK Fn14 block -7, TROY NFkB inh -6, Peg3 promoter 3 and CF NFkB block 18.
For COc1cc(C(c2c(C)n(C)n(-c3ccccc3)c2=O)c2c(C)n(C)n(-c3ccccc3)c2=O)cc(Br)c1O the results were HIF-2a block 18, KKLEB tox -12, TWEAK Fn14 block -10, TROY NFkB inh 1, Peg3 promoter 5 and CF NFkB block -17.
For COc1ccccc1N(Cc1ccccc1)S(=O)(=O)c1cccc(C(=O)Nc2ccc(C)cn2)c1 the results were HIF-2a block 21, KKLEB tox 1, TWEAK Fn14 block 53*, TROY NFkB inh 20, Peg3 promoter 38 and CF NFkB block -3.
Screening CN(CCc1ccccc1)C(=O)c1ccc(NC(=O)Cc2ccc(NC(=O)C3CCN(C(=O)CCc4ccccc4)CC3)cc2)cc1 returned HIF-2a block -11, KKLEB tox 15, TWEAK Fn14 block 55*, TROY NFkB inh 32, Peg3 promoter 4 and CF NFkB block -6.
Screening O=C(N/N=C/c1cc(Cl)cc([N+](=O)[O-])c1O)NC12CC3CC(CC(C3)C1)C2 returned HIF-2a block 8, KKLEB tox 2, TWEAK Fn14 block 66*, TROY NFkB inh 43, Peg3 promoter 37 and CF NFkB block 31.
`COc1ccc(NC(=O)Nc2cc(C)ccn2)cc1` gave HIF-2a block -89, KKLEB tox -8, TWEAK Fn14 block 39, TROY NFkB inh -15, Peg3 promoter -145 and CF NFkB block -2.
For CC(C)C[C@H]1CNC(=S)N1CC1CCCN1C[C@H](Cc1ccccc1)N1C[C@H](Cc2ccc(O)cc2)N(CC2CCCCCC2)C1=S (some centres undefined) the results were HIF-2a block -2, KKLEB tox -3, TWEAK Fn14 block -4, TROY NFkB inh -25, Peg3 promoter 66* and CF NFkB block 28.
`CC1CC2c3cccc(C(=O)O)c3C(=O)N2c2ccc(Cl)cc21` (centres undefined) gave HIF-2a block 11, KKLEB tox 11, TWEAK Fn14 block -8, TROY NFkB inh 9, Peg3 promoter -1 and CF NFkB block -8.
`Cc1ccc(NC(=O)CCOc2ccccc2C)cc1C` gave HIF-2a block -111, KKLEB tox 21, TWEAK Fn14 block -20, TROY NFkB inh -35, Peg3 promoter -74 and CF NFkB block -5.
For COc1ccc(-c2nnc(Sc3nc4ccccc4o3)c3ccccc23)cc1 the results were HIF-2a block 39, KKLEB tox -36, TWEAK Fn14 block 74*, TROY NFkB inh -22, Peg3 promoter 45 and CF NFkB block 49.
O=C(Nc1nc2c(s1)CCCC2)c1ccc(Br)s1 was read as HIF-2a block -327, KKLEB tox 2, TWEAK Fn14 block 55*, TROY NFkB inh 6, Peg3 promoter -300 and CF NFkB block -22.
`O=C(N/N=C/c1cc([N+](=O)[O-])ccc1O)NC12CC3CC(CC(C3)C1)C2` gave HIF-2a block 28, KKLEB tox -10, TWEAK Fn14 block 93*, TROY NFkB inh 85*, Peg3 promoter -38 and CF NFkB block 4.
`CCCNC(=O)CSc1ccc(S(=O)(=O)N(C)C2CCCCC2)cn1` gave HIF-2a block 7, KKLEB tox -5, TWEAK Fn14 block -3, TROY NFkB inh 3, Peg3 promoter 9 and CF NFkB block -1.
`CCOC(=O)c1c(C)n(C)c2ccc(O)c(CN3CCN(C)CC3)c12` gave HIF-2a block -3, KKLEB tox 4, TWEAK Fn14 block -1, TROY NFkB inh 2, Peg3 promoter 0 and CF NFkB block -8.
Cc1ccc(C(=O)c2c(C)oc3c2C(=O)C(=O)c2ccccc2-3)cc1 was read as HIF-2a block 29, KKLEB tox -16, TWEAK Fn14 block 54*, TROY NFkB inh 29, Peg3 promoter 101* and CF NFkB block 78*.
`COC(=O)c1cc(Br)c(=O)n(Cc2ccco2)c1` gave HIF-2a block 11, KKLEB tox 8, TWEAK Fn14 block 78*, Peg3 promoter 3 and CF NFkB block -12.
For N#CC(=C1C=CC(=NO)C(Cl)=C1)c1ccccc1 the results were HIF-2a block -46, KKLEB tox -6, TWEAK Fn14 block 26, TROY NFkB inh 25, Peg3 promoter 39 and CF NFkB block 50*.
Screening Cc1ccc(NC(=O)Cc2nnc(SCC(=O)NC3=NCCS3)n2C)cc1 returned HIF-2a block 20, KKLEB tox 0, TWEAK Fn14 block -8, TROY NFkB inh -3, Peg3 promoter -12 and CF NFkB block 8.
N/C(=N\OC(=O)c1ccc2ccccc2c1)c1ccccn1 was read as HIF-2a block 26, KKLEB tox -68*, TWEAK Fn14 block 96*, TROY NFkB inh 86*, Peg3 promoter 111* and CF NFkB block 19.
Cc1ccc(C(=O)O/N=C(\N)c2ccccc2)c(Cl)c1 was read as HIF-2a block 12, KKLEB tox -32, TWEAK Fn14 block 96*, TROY NFkB inh 82*, Peg3 promoter 34 and CF NFkB block -6.
